According to the supplement of paper PMC3334620:
Whole data set: some 33,000 sequences, median “E-score (-0.5 to 0.5)” near -0.021, cut for the highest 2% near 0.32. The sample holds the highest values, similar sequences and a random draw of the others, so the mix is not that of the screen.

molecular target: T1, Zap1 (UniProt P47043); experiment: PBM E-score (8-mer binding enrichment) (E-score (-0.5 to 0.5)); higher = stronger / more preferred TF binding; conditions: protein concentration: 200 nM; construct: GST-full length
T1 sequence: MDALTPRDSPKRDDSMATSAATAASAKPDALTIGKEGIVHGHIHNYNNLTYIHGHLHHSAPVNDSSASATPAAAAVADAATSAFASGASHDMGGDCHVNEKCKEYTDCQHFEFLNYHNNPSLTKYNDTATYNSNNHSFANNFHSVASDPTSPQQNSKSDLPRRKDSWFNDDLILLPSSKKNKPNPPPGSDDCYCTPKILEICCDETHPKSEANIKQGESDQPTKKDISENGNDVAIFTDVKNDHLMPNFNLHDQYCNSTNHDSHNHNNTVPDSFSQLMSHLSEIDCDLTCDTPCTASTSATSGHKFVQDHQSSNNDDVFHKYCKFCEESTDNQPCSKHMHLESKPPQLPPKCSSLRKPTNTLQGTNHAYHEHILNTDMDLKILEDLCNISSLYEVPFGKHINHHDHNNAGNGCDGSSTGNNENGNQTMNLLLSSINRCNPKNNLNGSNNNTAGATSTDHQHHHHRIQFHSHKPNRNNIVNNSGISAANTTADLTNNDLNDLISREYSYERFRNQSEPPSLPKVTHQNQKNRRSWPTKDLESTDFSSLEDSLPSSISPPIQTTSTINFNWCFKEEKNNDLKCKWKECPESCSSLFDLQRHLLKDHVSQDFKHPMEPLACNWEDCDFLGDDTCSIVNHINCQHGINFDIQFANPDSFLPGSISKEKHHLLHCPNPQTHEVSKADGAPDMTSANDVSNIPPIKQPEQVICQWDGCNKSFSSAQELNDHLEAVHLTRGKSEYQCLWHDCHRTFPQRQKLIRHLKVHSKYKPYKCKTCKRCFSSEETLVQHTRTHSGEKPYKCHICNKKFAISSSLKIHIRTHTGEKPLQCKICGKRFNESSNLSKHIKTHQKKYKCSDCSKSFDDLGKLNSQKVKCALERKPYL
Experimental: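 Universal 'all 10-mer' protein binding microarrays (Agilent AMADID 015681) probed with GST-tagged S. cerevisiae TFs (full-length or DBD) made by in vitro transcription/translation (PURExpress), about 100-200 nM. Bound TF was detected with fluorescent anti-GST. Each ungapped 8-mer (which stands for itself and its reverse complement) is scored by the PBM enrichment score (E-score), a modified Wilcoxon-Mann-Whitney statistic from -0.5 to +0.5, computed with the Universal PBM Analysis Suite. Scale: above 0.35 generally sequence-specific binding.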

Question: With GGAGGTGA as the sequence, how does the “PBM E-score” value read?
Answer: 0.13

Question: For AGATAGCG, which “PBM E-score” value is on record?
Answer: -0.163

Question: How did the “PBM E-score” value turn out when ACAACCTC was run?
Answer: 0.31

Question: For ACAACCGG, which “PBM E-score” value is on record?
Answer: 0.194

Question: How did the “PBM E-score” value turn out when CCGTAACA was run?
Answer: 0.0988

Question: How did the “PBM E-score” value turn out when GCCACACA was run?
Answer: -0.0586

Question: With AACGGTTA as the sequence, how does the “PBM E-score” value read?
Answer: 0.397

Question: For GGTGGTAA, which “PBM E-score” value is on record?
Answer: 0.274

Question: AACTACCC was tested. Which “PBM E-score” value did it give?
Answer: 0.391

Question: AGCCTTAT was tested. Which “PBM E-score” value did it give?
Answer: -0.0493

Question: Which “PBM E-score” value does the source give for AGCCCTTG here?
Answer: -0.0802

Question: AACCCGCA was tested. Which “PBM E-score” value did it give?
Answer: 0.314

Question: Which “PBM E-score” value does the source give for GAGGTTAA here?
Answer: 0.429

Question: Which “PBM E-score” value does the source give for AGCGCACT here?
Answer: -0.293

Question: GGAACAAA was tested. Which “PBM E-score” value did it give?
Answer: 0.111

Question: For AACTAAAC, which “PBM E-score” value is on record?
Answer: 0.181

Question: AAGGGTCT was tested. Which “PBM E-score” value did it give?
Answer: 0.136

Question: AGGGGTTG was tested. Which “PBM E-score” value did it give?
Answer: 0.337

Question: For CAGCTGGA, which “PBM E-score” value is on record?
Answer: -0.131

Question: How did the “PBM E-score” value turn out when CAAGGTAG was run?
Answer: 0.303

Question: Which “PBM E-score” value does the source give for CTTTGCGC here?
Answer: -0.0424

Question: How did the “PBM E-score” value turn out when ACTGAATC was run?
Answer: -0.0382

Question: Which “PBM E-score” value does the source give for AACCCCAT here?
Answer: 0.359

Question: With CGAGTAAG as the sequence, how does the “PBM E-score” value read?
Answer: 0.119

Question: Which “PBM E-score” value does the source give for AGGTTAAC here?
Answer: 0.405

Question: For TACCGCGA, which “PBM E-score” value is on record?
Answer: 0.328

Question: For CTCAGCAG, which “PBM E-score” value is on record?
Answer: -0.129

Question: How did the “PBM E-score” value turn out when CGGGTACA was run?
Answer: 0.122

Question: For CGCAAACC, which “PBM E-score” value is on record?
Answer: 0.0968

Question: For CGGGGCTA, which “PBM E-score” value is on record?
Answer: -0.15

Question: Which “PBM E-score” value does the source give for GACCTTCA here?
Answer: 0.0992

Question: Which “PBM E-score” value does the source give for CACAACCA here?
Answer: 0.343

Question: For AGTCACGA, which “PBM E-score” value is on record?
Answer: 0.0207

Question: For GGGTTATA, which “PBM E-score” value is on record?
Answer: 0.474

Question: AGATGGAT was tested. Which “PBM E-score” value did it give?
Answer: -0.254

Question: With ACAACCAC as the sequence, how does the “PBM E-score” value read?
Answer: 0.361

Question: For GCAGGCAA, which “PBM E-score” value is on record?
Answer: -0.144

Question: How did the “PBM E-score” value turn out when CCAGGGTC was run?
Answer: 0.19

Question: How did the “PBM E-score” value turn out when AGAACCTA was run?
Answer: 0.0497

Question: How did the “PBM E-score” value turn out when AACCTTAC was run?
Answer: 0.318

Question: Which “PBM E-score” value does the source give for AACCGGGG here?
Answer: -0.00821

Question: Which “PBM E-score” value does the source give for GCTGCTTA here?
Answer: 0.0693

Question: For GGTACCAA, which “PBM E-score” value is on record?
Answer: 0.337

Question: For ATATAACG, which “PBM E-score” value is on record?
Answer: 0.183

Question: For ACCCTGAT, which “PBM E-score” value is on record?
Answer: 0.344

Question: CCGCCCCG was tested. Which “PBM E-score” value did it give?
Answer: 0.341

Question: Which “PBM E-score” value does the source give for TAAGACTA here?
Answer: -0.0191

Question: For GAACCATA, which “PBM E-score” value is on record?
Answer: 0.206

Question: With TCTAGGCA as the sequence, how does the “PBM E-score” value read?
Answer: -0.0489

Question: For CAGTTACC, which “PBM E-score” value is on record?
Answer: 0.208

Question: For ACCTATCC, which “PBM E-score” value is on record?
Answer: 0.152

Question: CTTTAACA was tested. Which “PBM E-score” value did it give?
Answer: 0.123

Question: Which “PBM E-score” value does the source give for ATTAACCA here?
Answer: 0.246

Question: For GGTCACGA, which “PBM E-score” value is on record?
Answer: 0.391

Question: AGCCCTGA was tested. Which “PBM E-score” value did it give?
Answer: -0.131

Question: AGCACCCG was tested. Which “PBM E-score” value did it give?
Answer: 0.125

Question: How did the “PBM E-score” value turn out when GGTTACAC was run?
Answer: 0.403

Question: For ACAAACTG, which “PBM E-score” value is on record?
Answer: -0.16

Question: For ACAACCGC, which “PBM E-score” value is on record?
Answer: 0.285

Question: With AAGGTCCT as the sequence, how does the “PBM E-score” value read?
Answer: 0.123

Question: Which “PBM E-score” value does the source give for AAGGGGGA here?
Answer: -0.245

Question: Which “PBM E-score” value does the source give for GCTTACCA here?
Answer: 0.0792

Question: Which “PBM E-score” value does the source give for ACCATTTC here?
Answer: 0.126

Question: For GCGGGTCA, which “PBM E-score” value is on record?
Answer: 0.367

Question: With GCCATCCA as the sequence, how does the “PBM E-score” value read?
Answer: -0.197

Question: Which “PBM E-score” value does the source give for CCCCTTGA here?
Answer: 0.119

Question: With CAACCTAA as the sequence, how does the “PBM E-score” value read?
Answer: 0.203

Question: Which “PBM E-score” value does the source give for CCACCCTA here?
Answer: 0.327

Question: With GAACCGCA as the sequence, how does the “PBM E-score” value read?
Answer: 0.149

Question: CTAGCAAC was tested. Which “PBM E-score” value did it give?
Answer: -0.0149

Question: With AAGCACGT as the sequence, how does the “PBM E-score” value read?
Answer: -0.3

Question: Which “PBM E-score” value does the source give for CGGAGTTC here?
Answer: 0.0089

Question: Which “PBM E-score” value does the source give for CGATGGCG here?
Answer: -0.284

Question: For CCCCCTAA, which “PBM E-score” value is on record?
Answer: -0.277

Question: Which “PBM E-score” value does the source give for AGCCTGAT here?
Answer: -0.177

Question: GACGCGAA was tested. Which “PBM E-score” value did it give?
Answer: -0.12

Question: For ATTGGCAG, which “PBM E-score” value is on record?
Answer: -0.219

Question: With ATGGTTGC as the sequence, how does the “PBM E-score” value read?
Answer: 0.0738

Question: Which “PBM E-score” value does the source give for GGGACCCA here?
Answer: 0.198

Question: GGCCCTAC was tested. Which “PBM E-score” value did it give?
Answer: 0.0088

Question: Which “PBM E-score” value does the source give for CAATGAGC here?
Answer: -0.126

Question: CCCCTCCC was tested. Which “PBM E-score” value did it give?
Answer: 0.0739

Question: CTTAACGA was tested. Which “PBM E-score” value did it give?
Answer: -0.00709

Question: How did the “PBM E-score” value turn out when CCTGGTGA was run?
Answer: 0.0199

Question: Which “PBM E-score” value does the source give for ATTAACGG here?
Answer: 0.0866

Question: With ATCCCTAC as the sequence, how does the “PBM E-score” value read?
Answer: -0.023

Question: For AACCGGTG, which “PBM E-score” value is on record?
Answer: -0.0964

Question: For GTGACCAA, which “PBM E-score” value is on record?
Answer: 0.305

Question: AAGGGGTC was tested. Which “PBM E-score” value did it give?
Answer: 0.264
